Calls of active or inactive are those of the source.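 Rule for the calls, unless noted: active = fluorescence slope after compound addition differing from the mean of all screened samples at 99.7% confidence, in either direction; inactive = the rest.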
Assays:
[1] = inhibitors of TNFa-induced NFkB p65 translocation, primary screen, imaging, HUVEC, MLSMR starter and 10KST1 sets (AID 438;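 active = inhibition above 20% together with a positive visual image hit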;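 note: compound added about 3h40 before a 20 min TNFalpha stimulation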;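 for inhibition: signal is the nuclear over cytoplasmic p65 intensity ratio per well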); settings: HUVEC TNFa-induced p65 nuclear translocation; cell count: measured here: nuclei count (cytotoxicity indicator), at 2.08 µM; inhibition: at 2 µM, stronger effect = higher value, 0% TNFa-plus-vehicle, 100% no-TNFa wells
[2] = inhibitors of mutant huntingtin aggregation, primary screen, imaging, exon1htt(103Q)mCFP cells, high-content imaging (AID 483;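 active = visual image review flags a hit and inhibition of aggregation exceeds 20%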;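 note: compound exposure lasted 3 days before fixation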;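 for nuclei count: percent of the per-plate median nuclei count of sample wells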); settings: exon1htt(103Q)mCFP cell line, aggregate imaging, at 2 µM; inhibition of aggregation: stronger effect = higher value; nuclei count: measured here: cell count, toxicity
[3] = inhibitors of E-selectin induction by TNFa, primary screen, imaging, HUVEC, immunofluorescence, MLSMR starter and 10KST1 sets (AID 487;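 active = visually confirmed hit in the image check and inhibition above 20%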;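 for inhibition: signal is fraction of cell area covered by stained E-selectin grains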;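 for nuclei count: 100% = median nuclei count of all wells on the same plate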); settings: HUVEC TNFalpha-induced E-selectin immunofluorescence imaging, at 2 µM; inhibition: stronger effect = higher value; nuclei count: measured here: cell number, toxicity
[4] = target: Voltage-gated potassium channel subunit beta-2 (Rattus norvegicus) (UniProt P62483); assay: KvBeta enzyme negative modulators, primary screen, biochemical, NADPH fluorescence (AID 622;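 active = fluorescence slope higher than the sample average by over 3 SD, cut at about -0.22 in these data, passing the limit was not always enough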;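 note: slope of raw intensity against log time taken from 70 to 1610 s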); settings: recombinant KvBeta, 4-cyanobenzaldehyde reduction, at 10 µM, stronger effect = higher value
[5] = target: Voltage-gated potassium channel subunit beta-2 (Rattus norvegicus) (UniProt P62483); assay: KvBeta positive modulators, primary screen, biochemical, NADPH fluorescence (AID 623;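 active = NADPH fluorescence slope more negative than the mean of all samples by about 3 SD, 99.7% confidence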;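 note: fluorescence intensity change per second fitted from 20 to 320 s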); settings: Recombinant KvBeta, NADPH fluorescence decrease slope, 10 min; at 10 µM; stronger effect = lower value
[6] = target: Alpha-2C adrenergic receptor (Homo sapiens) (UniProt P18825); assay: modulators of alpha2C/GIRK thallium flux, primary screen, cell-based, HEK293 alpha2C/GIRK1/2 (AID 624); settings: thallium flux BTC fluorescence, at 10 µM, actives lie on both sides;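 note: slope of fluorescence ratio to pre-addition baseline per second over 15 to 24 s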
[7] = inhibitors of Sendai virus-induced IRF3 signaling, primary screen, TLR/RLR signaling modifier project, cell-based, Sendai virus stimulus, luciferase, 10K MLSCN set (AID 602276;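 active = inhibition at or above 50% at 10 µM; inactive = inhibition below 50%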;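 note: firefly luciferase from ISG56 promoter only with Renilla not read in this screen; 0% = Sendai virus plus DMSO and 100% = medium plus DMSO without virus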); settings: HEK293 RL24 IRF3 luciferase reporter, at 10 µM, stronger effect = higher value
[8] = inhibitors of poly I:C-induced TLR3 signaling, primary screen, cell-based, poly I:C stimulus, luciferase, 10K MLSCN set (AID 602277;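 active = inhibition of the reporter signal at or above 50%; inactive = inhibition below 50%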); settings: HEK293-TLR3 RL24 IRF3 luciferase reporter, at 10 µM, stronger effect = higher value

Chain of Voltage-gated potassium channel subunit beta-2 (Rattus norvegicus) (P62483 whole entry, looked up): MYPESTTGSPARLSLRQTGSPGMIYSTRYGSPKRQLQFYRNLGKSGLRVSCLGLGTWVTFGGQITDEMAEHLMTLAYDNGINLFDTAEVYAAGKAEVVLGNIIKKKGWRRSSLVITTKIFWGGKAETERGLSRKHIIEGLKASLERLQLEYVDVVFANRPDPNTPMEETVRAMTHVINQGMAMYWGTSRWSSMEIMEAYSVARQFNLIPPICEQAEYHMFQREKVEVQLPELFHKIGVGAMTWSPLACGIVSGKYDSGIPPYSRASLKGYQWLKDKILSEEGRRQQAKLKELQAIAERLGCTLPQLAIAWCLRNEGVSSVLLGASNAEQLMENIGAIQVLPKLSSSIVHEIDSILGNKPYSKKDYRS
Chain of Alpha-2C adrenergic receptor (Homo sapiens) (P18825 whole entry, looked up): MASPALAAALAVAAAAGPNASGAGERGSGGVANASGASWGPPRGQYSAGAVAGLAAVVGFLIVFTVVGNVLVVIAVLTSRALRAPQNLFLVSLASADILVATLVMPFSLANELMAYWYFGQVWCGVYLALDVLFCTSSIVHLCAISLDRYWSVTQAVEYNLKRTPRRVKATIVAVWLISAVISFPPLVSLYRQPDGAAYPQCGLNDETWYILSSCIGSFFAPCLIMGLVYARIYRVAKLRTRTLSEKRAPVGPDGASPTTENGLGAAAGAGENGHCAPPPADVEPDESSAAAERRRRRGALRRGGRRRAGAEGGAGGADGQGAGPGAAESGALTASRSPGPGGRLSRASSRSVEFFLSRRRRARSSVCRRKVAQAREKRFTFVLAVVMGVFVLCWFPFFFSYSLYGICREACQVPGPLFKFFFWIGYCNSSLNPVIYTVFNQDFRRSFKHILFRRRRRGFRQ

| SMILES | cell count [1] | inhibition [1] | inhibition of aggregation [2] | nuclei count [2] | inhibition [3] | nuclei count [3] | fluorescence slope [4] | NADPH fluorescence slope [5] | slope [6] | inhibition [7] | inhibition [8] |
| --- | --- | --- | --- | --- | --- | --- | --- | --- | --- | --- | --- |
| Cc1cc(C)c2c(=O)n(CC(=O)NCCCN3CCOCC3)sc2n1 | 594 | 8.2% (inactive) | 1.1% (inactive) | 118% | 36.7% (inactive) | 106% | -0.548 (inactive) | -3.1e-05 (inactive) | 0.00687 (inactive) | 10.4% (inactive) | 40.4% (inactive) |
| CCN1C(=O)CC(C(=O)Nc2ccc(F)cc2)SC1=Nc1ccc2c(c1)OCO2 (stereo not drawn) | 551 | -28.9% (inactive) | 1.1% (inactive) | 110% | 1.8% (inactive) | 124% | -0.504 (inactive) | -3.2e-05 (inactive) | 0.00494 (inactive) | 18.1% (inactive) | 21.5% (inactive) |
| COc1ccc(CC(NC(C)=O)C(=O)N2CCN(C(=O)N(C(C)C)C(C)C)CC2)cc1 (stereo not drawn) | 309 | -4% (inactive) | -9.5% (inactive) | 91.9% | -29.4% (inactive) | 100% | -0.397 (inactive) | -6.6e-05 (inactive) | 0.00701 (inactive) | 4.31% (inactive) | 3.57% (inactive) |
| CCC(C)(C(=O)NC1CCCCC1)N(CC1CCCO1)C(=O)c1ccccn1 (stereo not drawn) | 345 | 3% (inactive) | 6.3% (inactive) | 90.8% | -5.3% (inactive) | 104% | -0.418 (inactive) | -8.5e-05 (inactive) | 0.0062 (inactive) | 15.2% (inactive) | 26.8% (inactive) |
| COc1cc(C(=O)N2CCC(NC(=O)C(Cc3ccc(C)cc3)NC(C)=O)CC2)cc(OC)c1OC (stereo not drawn) | 666 | -6.1% (inactive) | 22.1% (inactive) | 56.4% | 5.2% (inactive) | 127% | -0.478 (inactive) | -4.4e-05 (inactive) | 0.00562 (inactive) | 1.73% (inactive) | 24.4% (inactive) |
| CN(C(=O)c1cc2sccc2n1C)C1CCCCC1 | 227 | 1% (inactive) | 5.1% (inactive) | 80.1% | -64% (inactive) | 116% | -0.487 (inactive) | 2.7e-05 (inactive) | 0.00503 (inactive) | -56.2% (inactive) | -93.3% (inactive) |
| O=C(c1cc2n(n1)C(C(F)(F)F)CC(c1ccc(Cl)cc1)N2)N1CCCC1 (stereo not drawn) | 259 | -5.8% (inactive) | -22.3% (inactive) | 112% | -9.7% (inactive) | 102% | -0.322 (inactive) | 4.7e-06 (inactive) | 0.00413 (inactive) | 14.3% (inactive) | 16.5% (inactive) |
| CN(C)S(=O)(=O)c1ccc2c(c1)c(=O)c(C(=O)NCCCN1CCCCCC1)cn2C | 707 | -2.8% (inactive) | 4.4% (inactive) | 101% | -51.2% (inactive) | 106% | -0.601 (inactive) | -3.3e-05 (inactive) | 0.00602 (inactive) | 0.741% (inactive) | 31.9% (inactive) |
| Cn1c(=O)c2c(-c3ccccc3)n(CCCN3CCOCC3)cc2n(C)c1=O | 953 | 7.9% (inactive) | -17.3% (inactive) | 108% | -6.9% (inactive) | 102% | -0.574 (inactive) | -2.7e-08 (inactive) | 0.00936 (inactive) | -9.43% (inactive) | -18.1% (inactive) |
| CCCS(=O)(=O)N1CCCC(C(=O)NC2CCCC(C)C2C)C1 (stereo not drawn) | 357 | -0.5% (inactive) | 7.4% (inactive) | 92.6% | -13.1% (inactive) | 105% | -0.551 (inactive) | 2.2e-05 (inactive) | 0.00599 (inactive) | 9.58% (inactive) | -2.45% (inactive) |
| CCN1CCN(S(=O)(=O)Cc2ccccc2)CC1 | 426 | -2.4% (inactive) | 23.9% (inactive) | 32.2% | -78.4% (inactive) | 106% | -0.607 (inactive) | -2.9e-05 (inactive) | 0.00543 (inactive) | -13.3% (inactive) | -9.78% (inactive) |
| O=C1CC(N2CCN(c3cccc(C(F)(F)F)c3)CC2)C(=O)N1c1ccccc1 (stereo not drawn) | 622 | -1.5% (inactive) | -3.8% (inactive) | 117% | 64.7% (active) | 75.3% | -0.473 (inactive) | -1.5e-05 (inactive) | 0.00274 (inactive) | 7.76% (inactive) | 27.1% (inactive) |
| CCc1nnc(NC(=O)c2cc3c(s2)CCCCC3)s1 | 662 | 4.4% (inactive) | 4.1% (inactive) | 131% | -89.1% (inactive) | 108% | -0.406 (inactive) | -0.000125 (inactive) | 0.00621 (inactive) | -50.8% (inactive) | -103% (inactive) |
| CCC(C)(C)NC(=O)C(c1ccco1)N(C(=O)Cn1nnc2ccccc21)c1ccc2c(c1)OCO2 (stereo not drawn) | 497 | -25% (inactive) | 14.5% (inactive) | 86% | -10.4% (inactive) | 102% | -0.522 (inactive) | -2e-05 (inactive) | 0.00407 (inactive) | 14.6% (inactive) | 21% (inactive) |
| N#C/C(=C(/O)COC(=O)CCC1CCCCC1)c1nc2ccccc2[nH]1 | 317 | -3.4% (inactive) | -9.2% (inactive) | 120% | -3.3% (inactive) | 113% | -0.595 (inactive) | -3.2e-05 (inactive) | 0.0028 (inactive) | 16.8% (inactive) | 24.8% (inactive) |
| CCC(CC)C(=O)Nc1cccc(C(=O)NCc2ccco2)c1 | 295 | 2.3% (inactive) | -17.4% (inactive) | 107% | -100% (inactive) | 138% | -0.428 (inactive) | -1.2e-05 (inactive) | 0.00559 (inactive) | -5.68% (inactive) | -18.7% (inactive) |
| Cc1ccc(C)c2[nH]c(=O)c(CCNC(=O)CC(C)(C)C)cc12 | 650 | -5.3% (inactive) | 33.1% (inactive) | 63.8% | 16.6% (inactive) | 90.8% | -0.557 (inactive) | -5.3e-05 (inactive) | 0.00614 (inactive) | 4.63% (inactive) | 16.5% (inactive) |
| COc1cccc(C(=O)OCn2nnc3ccccc3c2=O)c1 | 592 | -5.6% (inactive) | 16.9% (inactive) | 89.6% | -14.7% (inactive) | 119% | -0.616 (inactive) | 4.3e-05 (inactive) | 0.00615 (inactive) | 17.1% (inactive) | 31.3% (inactive) |
| COc1cc(C2N=C(c3ccccc3)NO2)cc(Br)c1O (stereo not drawn) | 770 | 4.6% (inactive) | -13.7% (inactive) | 94.3% | -121% (inactive) | 108% | -0.546 (inactive) | 2.2e-05 (inactive) | 0.00675 (inactive) | -15.8% (inactive) | -15.1% (inactive) |
| CCCCCn1c(CN2CCN(C(=O)OCC)CC2)nc2c1c(=O)[nH]c(=O)n2C | 245 | 0.8% (inactive) | 10.4% (inactive) | 105% | 16.4% (inactive) | 78.3% | -0.564 (inactive) | 7.1e-06 (inactive) | 0.00615 (inactive) | 28.1% (inactive) | 19.9% (inactive) |
| CC(=O)NCc1nc2ccccc2n1C(C)C | 518 | 13% (inactive) | 15.8% (inactive) | 110% | 6.4% (inactive) | 119% | -0.575 (inactive) | -3.7e-05 (inactive) | 0.00817 (inactive) | 7.73% (inactive) | 21.5% (inactive) |
| CCC1SC2=NC(C)=C(C(=O)OC)C(c3ccc(C)cc3)N2C1=O (stereo not drawn) | 562 | -11.1% (inactive) | -9.6% (inactive) | 111% | -57.6% (inactive) | 103% | -0.591 (inactive) | -6.5e-05 (inactive) | 0.0061 (inactive) | -10.4% (inactive) | -17.2% (inactive) |
| COc1cccc(N2CCN(Cc3nc(N)nc(Nc4ccccc4)n3)CC2)c1 | 463 | -12.5% (inactive) | 18.2% (inactive) | 84.7% | 44.7% (inactive) | 93.5% | -0.479 (inactive) | -5.8e-06 (inactive) | 0.00543 (inactive) | 0.669% (inactive) | 15.7% (inactive) |
| CC(=O)c1cccc(N(CC(=O)N2CCCC2)S(C)(=O)=O)c1 | 529 | -5.4% (inactive) | 14.6% (inactive) | 88.4% | -11.1% (inactive) | 94.9% | -0.467 (inactive) | 2.1e-05 (inactive) | 0.00662 (inactive) | 13.6% (inactive) | 20% (inactive) |
| COC(=O)c1ccc(CSc2nc3c(cnn3-c3ccc(F)cc3)c(=O)[nH]2)o1 | 653 | -12.7% (inactive) | -1.4% (inactive) | 106% | -44.8% (inactive) | 113% | -0.545 (inactive) | 5.2e-05 (inactive) | 0.00536 (inactive) | -5.97% (inactive) | 18.8% (inactive) |
| Cc1ccc(NC(=O)CSc2nnc(CNC(=O)c3c(F)cccc3Cl)o2)cc1 | 645 | -10% (inactive) | -19.6% (inactive) | 108% | -49% (inactive) | 118% | -0.346 (inactive) | -7.5e-06 (inactive) | 0.00601 (inactive) | 1.9% (inactive) | 10.9% (inactive) |
| CC1=Nn2c(nnc2-c2ccccn2)SC1 | 378 | 4.8% (inactive) | -0.1% (inactive) | 68.5% | -158% (inactive) | 198% | -0.443 (inactive) | -4.3e-05 (inactive) | 0.00557 (inactive) | 7.81% (inactive) | 11.5% (inactive) |
| CC(C)COc1ccc(C2NC(=O)NC2=O)cc1 (stereo not drawn) | 718 | -10.2% (inactive) | -12.5% (inactive) | 117% | 74.1% (inactive) | 91.5% | -0.452 (inactive) | -2.2e-05 (inactive) | 0.00367 (inactive) | 1.04% (inactive) | 19.9% (inactive) |
